Key:
Test in all cases: PBM binding z-score (relative to random genomic background probes); higher = stronger binding; sequences stand for … in GC…GCGATTGACAGCGTAGAATGAAGG
[1] = test system: FXR:RXRa (NR concentration 270 nM, RXRa partner concentration 90 nM)
Summary of the method: (§1)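 For binding z-scores, the reference was random background probes on custom Agilent 4×180K protein-binding microarrays. These arrays were incubated 1 h with ligand-free nuclear receptor dimers in PBS pH 7.4, 2% milk, 0.02% Triton X-100, 1 mM DTT, 0.2 mg/mL BSA and 0.4 mg/ml salmon testes DNA. Fluorescence was scanned after antibody detection of each partner (one per run) and regression-normalized.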

[2] = test system: LXRa:RXRa (NR concentration 270 nM, RXRa partner concentration 90 nM)
Summary of the method: as §1

[3] = test system: LXRa homodimer (NR concentration 270 nM)
Summary of the method: as §1

[4] = test system: LXRb:RXRa (NR concentration 270 nM, RXRa partner concentration 90 nM)
Summary of the method: as §1

[5] = test system: LXRb homodimer (NR concentration 270 nM)
Summary of the method: as §1

[6] = test system: PPARa:RXRa (NR concentration 270 nM, RXRa partner concentration 90 nM)
Summary of the method: as §1

[7] = test system: PPARg:RXRa (NR concentration 180 nM, RXRa partner concentration 90 nM)
Summary of the method: as §1

[8] = test system: PPARg:RXRa 270nM:90nM, anti-RXR (NR concentration 270 nM, RXRa partner concentration 90 nM)
Summary of the method: as §1

[9] = test system: PPARg:RXRa 30nM:10nM, anti-RXR (NR concentration 30 nM, RXRa partner concentration 10 nM)
Summary of the method: as §1

[10] = test system: PPARg:RXRa 90nM:30nM, anti-RXR (NR concentration 90 nM, RXRa partner concentration 30 nM)
Summary of the method: as §1

[11] = test system: PPARg:RXRa DBDmut IVT, anti-RXR (DBD mutation: RXRa K156A/R161A, NR concentration 270 nM, RXRa partner concentration 90 nM)
Summary of the method: as §1

[12] = test system: PPARg:RXRa IVT, anti-PPARg (NR concentration 270 nM, RXRa partner concentration 90 nM)
Summary of the method: as §1

[13] = test system: PPARg DBDmut:RXRa IVT, anti-PPARg (DBD mutation: PPARg1 K132A/R137A, NR concentration 270 nM, RXRa partner concentration 90 nM)
Summary of the method: as §1

[14] = test system: PPARg DBDmut IVT, anti-PPARg (DBD mutation: PPARg1 K132A/R137A, NR concentration 270 nM)
Summary of the method: as §1

[15] = test system: PPARg homodimer (NR concentration 180 nM)
Summary of the method: as §1

[16] = test system: PXR:RXRa (NR concentration 270 nM, RXRa partner concentration 90 nM)
Summary of the method: as §1

[17] = test system: PXR homodimer (NR concentration 270 nM)
Summary of the method: as §1

[18] = test system: RARa:RXR (NR concentration 270 nM, RXRa partner concentration 90 nM)
Summary of the method: as §1

[19] = test system: RARa homodimer (NR concentration 270 nM)
Summary of the method: as §1

[20] = test system: RARb:RXRa (NR concentration 270 nM, RXRa partner concentration 90 nM)
Summary of the method: as §1

Work on TTACCAAGGTGAGCTGAGGTCGTTGGTCCAACTC yielded a PBM binding z-score [1] of 1.55, a PBM binding z-score [2] of 1.34 and a PBM binding z-score [3] of -0.436. For the same sequence, the PBM binding z-score [4] was 0.439, the PBM binding z-score [5] was -1.02 and the PBM binding z-score [6] was 1.67. It also gave a PBM binding z-score [7] of -0.467, a PBM binding z-score [8] of 0.63 and a PBM binding z-score [9] of -0.5. The PBM binding z-score [10] was 0.00719, the PBM binding z-score [11] was 1.42 and the PBM binding z-score [12] was 1.75. The PBM binding z-score [13] was -0.48, the PBM binding z-score [14] was -1.25 and the PBM binding z-score [15] was -0.363. The PBM binding z-score [16] was 4.68, the PBM binding z-score [17] was 0.529 and the PBM binding z-score [18] was 1.63. It also gave a PBM binding z-score [19] of -1.02 and a PBM binding z-score [20] of 1.72.
With ATCGAAAGCTCGAGGTGAGTATAGAGAAAGGGAA the PBM binding z-score [1] was -0.382, the PBM binding z-score [2] was -0.596 and the PBM binding z-score [3] was -0.515. It also gave a PBM binding z-score [4] of -0.793, a PBM binding z-score [5] of -0.851 and a PBM binding z-score [6] of -0.028. For the same sequence, the PBM binding z-score [7] was 0.163, the PBM binding z-score [8] was -0.516 and the PBM binding z-score [9] was -0.268. For the same sequence, the PBM binding z-score [10] was -0.554, the PBM binding z-score [11] was -0.98 and the PBM binding z-score [12] was 0.455. The PBM binding z-score [13] was 0.71, the PBM binding z-score [14] was 0.162 and the PBM binding z-score [15] was -1.14. For the same sequence, the PBM binding z-score [16] was -0.37, the PBM binding z-score [17] was -0.567 and the PBM binding z-score [18] was -0.162. For the same sequence, the PBM binding z-score [19] was -0.838 and the PBM binding z-score [20] was 0.00915.
Sequence ATACCAAGGTGATCGTGAGGCCGTTGATACTAAC has a PBM binding z-score [1] of 0.369, a PBM binding z-score [2] of 0.246 and a PBM binding z-score [3] of -0.0793. It also gave a PBM binding z-score [4] of 0.0516, a PBM binding z-score [5] of -0.198 and a PBM binding z-score [6] of 0.139. The PBM binding z-score [7] was 0.361, the PBM binding z-score [8] was 0.165 and the PBM binding z-score [9] was 0.0132. It also gave a PBM binding z-score [10] of 0.0891, a PBM binding z-score [11] of 0.533 and a PBM binding z-score [12] of 1.06. The PBM binding z-score [13] was 0.198, the PBM binding z-score [14] was 0.471 and the PBM binding z-score [15] was 0.381. It also gave a PBM binding z-score [16] of 0.595, a PBM binding z-score [17] of 0.275 and a PBM binding z-score [18] of 1.03. For the same sequence, the PBM binding z-score [19] was -0.0475 and the PBM binding z-score [20] was 0.735.
With AATACAGGCTCATCGTAGGCCAGAGTACGCACAG the PBM binding z-score [1] was -0.253, the PBM binding z-score [2] was -0.407 and the PBM binding z-score [3] was -0.211. The PBM binding z-score [4] was -0.712, the PBM binding z-score [5] was -0.726 and the PBM binding z-score [6] was -0.569. The PBM binding z-score [7] was 0.784, the PBM binding z-score [8] was -0.256 and the PBM binding z-score [9] was -0.133. The PBM binding z-score [10] was -0.254, the PBM binding z-score [11] was -0.148 and the PBM binding z-score [12] was -0.0891. It also gave a PBM binding z-score [13] of 0.24, a PBM binding z-score [14] of -0.0374 and a PBM binding z-score [15] of -0.257. It also gave a PBM binding z-score [16] of -0.568, a PBM binding z-score [17] of -0.37 and a PBM binding z-score [18] of -0.622. It also gave a PBM binding z-score [19] of 0.466 and a PBM binding z-score [20] of -0.11.
TCATATAGGTAATACAGGTGATAGTCGGCATCTA showed a PBM binding z-score [1] of 0.719, a PBM binding z-score [2] of 1 and a PBM binding z-score [3] of 0.507. The PBM binding z-score [4] was 0.789, the PBM binding z-score [5] was 0.315 and the PBM binding z-score [6] was 1.36. For the same sequence, the PBM binding z-score [7] was 1.6, the PBM binding z-score [8] was 2.3 and the PBM binding z-score [9] was 3.98. For the same sequence, the PBM binding z-score [10] was 3.1, the PBM binding z-score [11] was 4.04 and the PBM binding z-score [12] was 3.01. For the same sequence, the PBM binding z-score [13] was 1.19, the PBM binding z-score [14] was 2.05 and the PBM binding z-score [15] was 1.08. For the same sequence, the PBM binding z-score [16] was 0.592, the PBM binding z-score [17] was 0.285 and the PBM binding z-score [18] was 0.723. It also gave a PBM binding z-score [19] of 1.73 and a PBM binding z-score [20] of 0.484.
Sequence AGGACGAGGGCAATGAGTTGATAGCACGGGTGGC has a PBM binding z-score [1] of 0.665, a PBM binding z-score [2] of 0.175 and a PBM binding z-score [3] of -0.256. It also gave a PBM binding z-score [4] of -0.148, a PBM binding z-score [5] of -0.403 and a PBM binding z-score [6] of 0.903. It also gave a PBM binding z-score [7] of 1.12, a PBM binding z-score [8] of 0.232 and a PBM binding z-score [9] of -0.168. It also gave a PBM binding z-score [10] of -0.187, a PBM binding z-score [11] of 1.76 and a PBM binding z-score [12] of 1.02. It also gave a PBM binding z-score [13] of 0.439, a PBM binding z-score [14] of 0.19 and a PBM binding z-score [15] of 0.218. The PBM binding z-score [16] was 1.55, the PBM binding z-score [17] was 4.82 and the PBM binding z-score [18] was 0.678. The PBM binding z-score [19] was -0.00105 and the PBM binding z-score [20] was 2.12.
Sequence TCTCTTAGTTGATTAGGGCAACCGAAACAGCGGA has a PBM binding z-score [1] of 0.698, a PBM binding z-score [2] of 0.799 and a PBM binding z-score [3] of 0.13. It also gave a PBM binding z-score [4] of 0.868, a PBM binding z-score [5] of 1.26 and a PBM binding z-score [6] of 1.22. It also gave a PBM binding z-score [7] of 0.00699, a PBM binding z-score [8] of 2.24 and a PBM binding z-score [9] of 3.88. It also gave a PBM binding z-score [10] of 3.1, a PBM binding z-score [11] of 2.63 and a PBM binding z-score [12] of 1.67. The PBM binding z-score [13] was 0.796, the PBM binding z-score [14] was 1.17 and the PBM binding z-score [15] was 1.28. It also gave a PBM binding z-score [16] of 0.757, a PBM binding z-score [17] of 0.477 and a PBM binding z-score [18] of 0.892. The PBM binding z-score [19] was 0.846 and the PBM binding z-score [20] was 1.51.
Work on TCTAGTTGGTCAAAGGTCACAAACTCGAAATGCG yielded a PBM binding z-score [1] of 4.94, a PBM binding z-score [2] of 5.27 and a PBM binding z-score [3] of 3.15. It also gave a PBM binding z-score [4] of 5.16, a PBM binding z-score [5] of 1.49 and a PBM binding z-score [6] of 6.4. It also gave a PBM binding z-score [7] of 10.9, a PBM binding z-score [8] of 9.72 and a PBM binding z-score [9] of 9.69. For the same sequence, the PBM binding z-score [10] was 10.3, the PBM binding z-score [11] was 3.16 and the PBM binding z-score [12] was 5.98. The PBM binding z-score [13] was 1.2, the PBM binding z-score [14] was 1.06 and the PBM binding z-score [15] was 3.78. It also gave a PBM binding z-score [16] of 5.56, a PBM binding z-score [17] of 1.54 and a PBM binding z-score [18] of 6.79. The PBM binding z-score [19] was 3.07 and the PBM binding z-score [20] was 4.77.
Sequence ATCGAAAGGTCGTGAGGTGAGTATCCAGAAAGGC has a PBM binding z-score [1] of 5.07, a PBM binding z-score [2] of 4.11 and a PBM binding z-score [3] of 0.195. It also gave a PBM binding z-score [4] of 3.04, a PBM binding z-score [5] of 0.388 and a PBM binding z-score [6] of 4.97. For the same sequence, the PBM binding z-score [7] was 4.11, the PBM binding z-score [8] was 4.31 and the PBM binding z-score [9] was 1.14. The PBM binding z-score [10] was 2.9, the PBM binding z-score [11] was 0.293 and the PBM binding z-score [12] was 2.48. For the same sequence, the PBM binding z-score [13] was 1.2, the PBM binding z-score [14] was 1.27 and the PBM binding z-score [15] was 1.41. It also gave a PBM binding z-score [16] of 3.13, a PBM binding z-score [17] of 0.135 and a PBM binding z-score [18] of 4.25. It also gave a PBM binding z-score [19] of 0.545 and a PBM binding z-score [20] of 3.93.

From the supplement of paper PMC6555819
